HepG2 viability: kills HepG2 cells in TGF-b inhibitor counter-screen. HepG2 CAGA-GFP viability, ATP luminescence, 18 h. Potency, µM (highest dose often 46.1 µM), hits mostly cytotoxic. 410,000 compounds, 0.76% hits. AID 588856
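HepG2 CAGA-GFP cells (1000/well, DMEM with 1% FBS) received compound, then TGF-beta at 500 pg/mL final, and were incubated 18 hours at 37 degrees C. Viability was read by CellTiter-Glo luminescence. Media-only wells were set as complete cell-killing and DMSO as no toxicity.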
TGFb inhibitor: TGF-b pathway inhibition | AID 588855 | Potency, µM (top dose mostly 46.1 µM), most hits filed as inhibitors | HepG2 CAGA-GFP TGF-b/SMAD3 reporter, GFP fluorescence, 18 h; TGF-beta stimulated, 500 pg/mL final | 410,000 compounds, 1.2% hits; also: nearly all actives have a fitted effect of over 65% in size
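Read-out: total well GFP (ex488/em500-530) summed from mean per-cell fluorescence. Cells: HEPG2 CAGA-GFP, 1% FBS DMEM, 18 h at 37 degrees C with 500 pg/mL final TGF-beta. Unstimulated wells served as the full-inhibition control; stimulated DMSO wells = 0%.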
ATXN2 expr inh: inhibitors of ATXN2 expression | HEK-293 ATXN2-luciferase reporter, luminescence, 24 h | Potency, µM (highest dose often 57 µM), hits mostly inhibitors | 360,000 compounds, 0.72% hits | AID 1745845; also: nearly all actives have a fitted effect of over 55% in size
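qHTS (up to 57 uM final) was run with 24 h compound exposure of reporter cells at 37 °C. Each well was multiplexed: SteadyGlo luminescence measured ATXN2-luciferase expression after a fluorogenic Gly-Phe-AFC viability readout (25 uM final).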
A549 tox: kills or reduces viability of A549 cells in Nrf2 counter-screen. 390,000 compounds, 0.16% hits. A549 ARE-Fluc cells, CellTiter-Fluor viability, 18-24 h. AID 504648. Potency, µM (doses to about 46 µM), most hits filed as inhibitors
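A549 ARE-Fluc cells in 5% FBS OPTI-MEM, 5000 cells/well, rested 2 h then exposed to compounds in concentration-response for 18-24 h at 37 °C. Viability by CellTiter-Fluor fluorescence (Ex 405/Em 525) after 30 min; luciferase luminescence (BugLite, 15 min, RT) read afterwards.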
S2 tox: cell viability loss in ATXN counter-screen; Potency, µM (titrated, usually from 56.7 µM), actives largely listed as cytotoxic; S2 cells (HEK-293 line with an ATXN2-luciferase reporter) viability, CellTiter-Fluor protease fluorescence, 24 h; 400,000 compounds, 0.49% hits; also: nearly all actives have a fitted effect of over 40% in size
Nrf2 block: blocks Nrf2 signaling | A549 ARE-Fluc reporter, luciferase luminescence, 18-24 h | Potency, µM (highest dose often 46 µM), usual class: inhibitors | 360,000 compounds, 2.1% hits; also: nearly all actives have a fitted effect of over 60% in size
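A549 ARE_Fluc cells (5000/well, 5% FBS OPTI-MEM) pre-incubated 2 h, then treated with compounds 18-24 h at 37C/5% CO2 in concentration-response. CellTiter-Fluor viability read first; BugLite luciferase luminescence after 15 min at room temperature gives Nrf2 activity.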
A number is an active result; . = inactive; ? = inconclusive; / = no result shown; ! = not confirmed by another sample. Compounds with a hit are over-represented: about 3.8% of the library has one in this group of screens. Calls follow the shape of the dose curve; as a rule, active = well fitted curve in the direction sought with a large enough effect; inconclusive = small, poorly fitted or top-dose-only effect, or another doubt; inactive = no such curve, though single readings can be large; an effect the other way counts as inactive or inconclusive.

SMILES | HepG2 viability | TGFb inhibitor | ATXN2 expr inh | A549 tox | S2 tox | Nrf2 block
COc1cc2nc(N3CCCN(C)CC3)nc(OC3CCN(C)CC3)c2cc1OC | . | . | / | / | / | /
CC1=C(C(=O)N(C(C)C)C(C)C)CC(CC(=O)NC(c2ccccc2)c2ccccc2)C(=O)N1CCC1=CCCCC1 (stereo not drawn) | . | 11.2µM | . | / | / | /
O=C(Nc1ccc(Oc2ccc(NC(=O)Nc3ccc([N+](=O)[O-])cc3)cc2)cc1)Nc1ccc([N+](=O)[O-])cc1 | . | ? | ? | ? | . | 16µM
CC(C)(C)OC(=O)N(Cc1ccccc1)Cc1cccc(OCc2cccc(NC(=O)C3CC3)c2)c1 | . | ? | . | . | . | 26µM
COC(=O)c1cc(CNC(=O)c2ccncc2)cc(NC(=O)c2ccccc2Cl)c1 | / | / | / | / | . | /
CS(=O)(=O)N(CC(=O)NCCSCc1ccccc1)c1ccccc1F | . | . | . | . | . | .
CC(C)OCCCNC(=O)c1cc2c(-c3ccc(Cl)cc3)nn(C)c2s1 | . | . | / | . | / | .
C=CCNC(=S)Nc1sc2c(c1C(N)=O)CCCC2 | 11.2µM | . | . | . | . | .
CC(=O)N(C1=C(N)C(=O)c2ccccc2C1=O)C(C)C | . | . | . | . | . | ?
COC(=O)c1cc(OC)c(OC)cc1NC(=S)N1CCN(c2ccccc2)CC1 | . | . | . | . | . | ?
Cc1nc2ccccc2c2oc(C(=O)Nc3ccc4c(c3)OCCO4)cc12 | . | . | . | . | . | 23µM
CC1=C(C(=O)Nc2ccccc2)C(CC(C)C)n2nc(SCc3ccccc3C)nc2N1 (stereo not drawn) | . | . | . | . | . | .
Cc1ccc(C(=O)O/N=C(\N)c2ccccn2)cc1 | . | . | 13µM | . | . | ?
N/C(=N\N=Cc1ccc2c(c1)OCO2)NN=Cc1ccc2c(c1)OCO2 | . | ? | . | . | 30µM | .
Cc1cc(CNC[C@H]2O[C@@H](n3ccc(=O)[nH]c3=O)[C@H](O)[C@@H]2O)no1 | . | . | . | / | . | /
C#CC(=O)N(c1cc(OC)ccc1OC)C(C(=O)NC1CCCC1)c1cccs1 (stereo not drawn) | . | ? | ? | ? | 32µM | 10µM
CCOc1ccc(/C=N/OCC(=O)NC(c2ccccc2)c2ccccc2)cc1 | . | 22µM | . | . | . | ?
CCn1c(=O)cc(SCC(=O)Nc2ccc(OC)c(OC)c2)c2ccccc21 | . | . | . | . | . | 16.4µM
CC1CCC/C=C/C(=O)c2c(O)cc(O)cc2CC(=O)O1 (stereo not drawn) | . | 7.1µM | 10µM | 13µM | 11µM | 5.8µM
Cc1cccc(NC(=O)C(=O)NCC(c2ccc3c(c2)OCO3)N2CCOCC2)c1C (stereo not drawn) | . | . | . | . | . | /
CCOC(=O)c1c(N2C(=O)C=CC2=O)sc(C)c1C | . | 15.8µM | ? | ? | ? | ?
Cc1cc(C)c2c(ccc3ccccc32)n1 | . | . | . | . | ? | .
Cc1ccc(C)c(N2C(=O)C3C4C=CC(CC4)C3C2=O)c1 (stereo not drawn) | . | . | / | . | ? | .
COc1ccc2c(c1)Sc1ccccc1N2CCN(C)C | . | . | . | . | . | .
C/C(=N\Nc1ccc(Cl)cc1)c1ccccn1 | . | . | . | . | . | ?
SMILES | HepG2 viability | TGFb inhibitor | ATXN2 expr inh | A549 tox | S2 tox | Nrf2 block
COc1ccc(NC(=S)NNc2ccc(C(=O)O)cc2)cc1 | . | . | . | . | . | ?
Cc1ccc2c(c1)c1c(c(=O)n(-c3ccccc3)c(=O)n1CC(=O)c1ccc(F)cc1)n2C | . | . | . | . | . | .
Cc1cc(C)nc(NS(=O)(=O)c2ccc(NC(=O)C3COc4ccccc4O3)cc2)n1 (stereo not drawn) | . | . | . | . | . | ?
CC(=O)N1CCc2c(sc3nc(SCC(C)C)n(-c4ccc(F)c(Cl)c4)c(=O)c23)C1 | . | ? | . | . | . | .
Nc1cc(OC(=O)c2ccc(F)cc2)nn1S(=O)(=O)c1ccc(F)cc1 | . | . | . | . | . | ?
CC(=O)Nc1cccc(NC(=O)/C=C/c2ccc(S(=O)(=O)N3CCOCC3)cc2)c1 | . | . | . | . | . | ?

Assay outcomes (PubChem)
